Inconclusive results are not listed. Where a call stands in place of a potency, no number is given. Active and inactive are the calls of the source. Calls come from the whole dose curve; as a rule, active = well fitted cell-killing curve with a large enough effect; inconclusive = small, poorly fitted or top-dose-only effect, or effect the other way; inactive = no such curve, though single readings can be large or run the other way.
Experiment: Quantitative High-Throughput drug screen in 47 multiple myeloma cell lines against the NCATS MIPE library collection: KMS12PE_JCRB cell viability assay (AID 1918972); note: nearly all actives have a fitted effect of over 30% in size
Settings: KMS12PE myeloma viability, CellTiter-Glo ATP, 48 h; series mostly up to 45.8 µM
From the text: PI: Beverly A. Mock Ph.D.
Laboratory of Cancer Biology and Genetics,
Center for Cancer Research, National Cancer Institute,
National Institute of Health, Bethesda, Maryland
Drug resistance and disease progression are common in multiple myeloma (MM) patients, underscoring the need for new therapeutic combinations. […] We hypothesized that effective combinations would reduce MYC expression and enhance p16 activity. […] These preclinical data identify potentially useful drug combinations for evaluation in drug-resistant MM and reveal potential mechanisms of combined drug sensitivity.
Described herein is the primary MIPE qHTS used to cherrypick compounds. Validated compounds were then further tested for potential synergistic activiy.
[1] Peat TJ, Gaikwad SM, Dubois W, Gyabaah-Kessie N, Zhang S, Gorjifard S, Phyo Z, Andres M, Hughitt VK, Simpson RM, Miller MA, Girvin AT, Taylor A, Williams D, D'Antonio N, Zhang Y, Rajagopalan A, Flietner E, Wilson K, Zhang X, Shinn P, Klumpp-Thomas C, McKnight C, Itkin Z, Chen L, Kazandijian D, Zhang J, Michalowski AM, Simmons JK, Keats J, Thomas CJ, Mock BA. Drug combinations identified by high-throughput screening promote cell cycle transition and upregulate Smad pathways in myeloma. Cancer Lett. 2023 Aug 1;568:216284. doi: 10.1016/j.canlet.2023.216284. Epub 2023 Jun 24. PMID: 37356470; PMCID: PMC10408729.
SEQUENCE No. (e.g., 1, 2, 3, etc.); […] (e.g., Cells, Incubation, Reagent, etc.); VALUE and DESCRIPTION.
1; Cells; 5 uL; white, solid bottom 1536-well Greiner assay plate.
2; Compounds; 23 nL; Kalypsis pin tool (Wako USA) equipped with a 1536-well pin head to transfer to the assay plates.
3; Incubation; 48 hours; 37C incubation.
4; Reagent;5uL; CellTiter Glo (Promega).
5; Detector; 425V; Luminescence; Viewlux PerkinElmer.
NOTES (numbers refer to Sequence numbers above)
1. The cell-based screening methods employed in this study were like those previously published. Briefly, the corresponding myeloma cell lines were screened in 1,536-well plates with 500 cells, 5-uL per well for inhibition of cell viability (assessed by measuring ATP levels with CellTiterGlo).
2. NCATS MIPE 4.0 library of approved and investigational drugs were added using the Kalypsis pin tool. Wells treated with DMSO only for 100% viability and media only wells for 0% viability were used as controls.
3. The assay plates were covered and incubated for 48 hours in a 37C, 5% CO2 incubator with controlled humidity.
4. After 48 hours, CellTilter-GloTM luminescent substrate mix (Promega) reagent was added to the assay plate and plates we incubated for 5 min at room temperature.
5. Signal was measured as median relative luminescence units on a ViewLux (PerkinElmer) multiplate reader.
[1] Heske CM, Davis MI, Baumgart JT, Wilson K, Gormally MV, Chen L, Zhang X, Ceribelli M, Duveau DY, Guha R, Ferrer M, Arnaldez FI, Ji J, Tran HL, Zhang Y, Mendoza A, Helman LJ, Thomas CJ. Matrix Screen Identifies Synergistic Combination of PARP Inhibitors and Nicotinamide Phosphoribosyltransferase (NAMPT) Inhibitors in Ewing Sarcoma. Clin Cancer Res. 2017 Dec 1;23(23):7301-7311. doi: 10.1158/1078-0432.CCR-17-1121. Epub 2017 Sep 12. PMID: 28899971; PMCID: PMC6636827.
Potency is the fitted concentration of half-maximal effect.

SMILES | Potency
O=c1c(O)c(-c2cc(O)c(O)c(O)c2)oc2cc(O)cc(O)c12 | inactive
CCN(CCO)CCCC(C)Nc1ccnc2cc(Cl)ccc12 (stereo not given) | inactive
COC(=O)C1=C(C)NC(C)=C(C(=O)OC(C)C)C1c1cccc2nonc12 (stereo not given) | inactive
CN1CCC(=C2c3ccccc3CCc3sccc32)CC1 | 23.5 µM (active)
COC(=O)C1=C(C)NC(C)=C(C(=O)OCCCN2CCC(c3ccccc3)(c3ccccc3)CC2)C1c1cccc([N+](=O)[O-])c1 (stereo not given) | inactive
O=C1NC(=O)C(c2ccccc2[N+](=O)[O-])=C1Nc1ccc(O)c(Cl)c1 | 10.5 µM (active)
CCOC(=O)C1=C[C@@H](OC(CC)CC)[C@H](NC(C)=O)[C@@H](N)C1 | inactive
CS(=O)(=O)OCCCCOS(C)(=O)=O | inactive
O=C(NCC1CCCCN1)c1cc(OCC(F)(F)F)ccc1OCC(F)(F)F (stereo not given) | 2.09 µM (active)
O=C(O)c1cccnc1Nc1cccc(C(F)(F)F)c1 | inactive
Cc1ccc(S(=O)(=O)NC(=O)NN2CC3CCCC3C2)cc1 (stereo not given) | 26.4 µM (active)
N[C@@H](Cc1cc(I)c(Oc2cc(I)c(O)c(I)c2)c(I)c1)C(=O)O | inactive
Cc1nc(Nc2ncc(C(=O)Nc3c(C)cccc3Cl)s2)cc(N2CCN(CCO)CC2)n1 | 0.372 µM (active)
Cc1nc2n(c(=O)c1CCN1CCC(c3noc4cc(F)ccc34)CC1)CCCC2 | inactive
NS(=O)(=O)c1cc(C(=O)O)c(NCc2ccco2)cc1Cl | inactive
O=c1cc(N2CCOCC2)oc2c(-c3ccccc3)cccc12 | inactive
COc1c2occc2cc2ccc(=O)oc12 | inactive
COc1ccccc1N1CCN(CCN(C(=O)C2CCCCC2)c2ccccn2)CC1 | 18.7 µM (active)
C=CCc1cc(OC)c(O)c(C(=O)NCCO)c1 | inactive
Clc1ccc(C(Cn2ccnc2)OCc2ccsc2Cl)c(Cl)c1 (stereo not given) | 18.7 µM (active)

SMILES | Potency
CN(C)CCCC1(c2ccc(F)cc2)OCc2cc(C#N)ccc21 (stereo not given) | inactive
Cc1nc(-c2ccc(OCC(C)C)c(C#N)c2)sc1C(=O)O | inactive
Cc1ccc(C(=O)c2cc(O)c(O)c([N+](=O)[O-])c2)cc1 | 18.7 µM (active)
C[Se]CCC(N)C(=O)O (stereo not given) | inactive
NC(=NCc1ccccc1)NC(=O)c1nc(Cl)c(N)nc1N | 23.5 µM (active)
CC(C)c1ccc2oc3nc(N)c(C(=O)O)cc3c(=O)c2c1 | inactive
Nc1nc(N)c(N=O)c(OCC2CCCCC2)n1 | 4.69 µM (active)
CCCCc1ccc2nc(NC(=O)OC)[nH]c2c1 | 0.0047 µM (active)
O=C(CS(=O)Cc1ccco1)NCC=CCOc1cc(CN2CCCCC2)ccn1 (stereo not given) | inactive
CCC(C)(Oc1ccc(C2(c3ccc(OC(C)(CC)C(=O)O)cc3)CCCCC2)cc1)C(=O)O (stereo not given) | inactive
Nc1nc(Cl)nc2c1ncn2[C@H]1C[C@H](O)[C@@H](CO)O1 | 0.0372 µM (active)
CC1=C(C(=O)O)N2C(=O)[C@@H](NC(=O)[C@H](N)C3=CCC=CC3)[C@H]2SC1 | inactive
Cc1cc(Cl)ccc1OCCCC(=O)NO | 14.8 µM (active)
COc1ccc2cc([C@H](C)C(=O)O)ccc2c1 | inactive
O=P(O)(O)C(O)(Cn1ccnc1)P(=O)(O)O | inactive
CNC[C@H](O)c1ccc(O)c(O)c1 | inactive
Cc1cc2c(s1)Nc1ccccc1N=C2N1CCN(C)CC1 | inactive
COCCCN1CCC(NC(=O)c2cc(Cl)c(N)c3c2OCC3)CC1 | 16.6 µM (active)
CCCCCCCCOc1ccccc1C(=O)Nc1ccc(C(=O)OCC[N+](C)(CC)CC)cc1 | 4.69 µM (active)
CC(C)c1nc(CN(C)C(=O)N[C@H](C(=O)N[C@@H](Cc2ccccc2)C[C@H](O)[C@H](Cc2ccccc2)NC(=O)OCc2cncs2)C(C)C)cs1 | inactive

Source: PubChem BioAssay (NCATS)
